Records with an inconclusive call do not appear. Activity calls are given as the source filed them. Unless noted, the call rests on the fitted dose curve; in most records, active means well fitted curve in the direction sought with a large enough effect in the repeat runs; inconclusive means weak or mixed curves; inactive means no such curve, though single readings can be large; an effect the other way counts as inactive or inconclusive.
What was measured:
[1] = biological target: Aryl hydrocarbon receptor (Homo sapiens) (UniProt P35869); assay: qHTS assay to identify small molecule that activate the aryl hydrocarbon receptor (AhR) signaling pathway (AID 743085);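 further: HG2L7.5c1 human HepG2 liver cells with stably integrated DRE-driven firefly reporter; series mostly up to about 70 µM; nearly all actives have a fitted effect of over 15% in size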
Sequence of Aryl hydrocarbon receptor (Homo sapiens) (P35869 whole entry, looked up): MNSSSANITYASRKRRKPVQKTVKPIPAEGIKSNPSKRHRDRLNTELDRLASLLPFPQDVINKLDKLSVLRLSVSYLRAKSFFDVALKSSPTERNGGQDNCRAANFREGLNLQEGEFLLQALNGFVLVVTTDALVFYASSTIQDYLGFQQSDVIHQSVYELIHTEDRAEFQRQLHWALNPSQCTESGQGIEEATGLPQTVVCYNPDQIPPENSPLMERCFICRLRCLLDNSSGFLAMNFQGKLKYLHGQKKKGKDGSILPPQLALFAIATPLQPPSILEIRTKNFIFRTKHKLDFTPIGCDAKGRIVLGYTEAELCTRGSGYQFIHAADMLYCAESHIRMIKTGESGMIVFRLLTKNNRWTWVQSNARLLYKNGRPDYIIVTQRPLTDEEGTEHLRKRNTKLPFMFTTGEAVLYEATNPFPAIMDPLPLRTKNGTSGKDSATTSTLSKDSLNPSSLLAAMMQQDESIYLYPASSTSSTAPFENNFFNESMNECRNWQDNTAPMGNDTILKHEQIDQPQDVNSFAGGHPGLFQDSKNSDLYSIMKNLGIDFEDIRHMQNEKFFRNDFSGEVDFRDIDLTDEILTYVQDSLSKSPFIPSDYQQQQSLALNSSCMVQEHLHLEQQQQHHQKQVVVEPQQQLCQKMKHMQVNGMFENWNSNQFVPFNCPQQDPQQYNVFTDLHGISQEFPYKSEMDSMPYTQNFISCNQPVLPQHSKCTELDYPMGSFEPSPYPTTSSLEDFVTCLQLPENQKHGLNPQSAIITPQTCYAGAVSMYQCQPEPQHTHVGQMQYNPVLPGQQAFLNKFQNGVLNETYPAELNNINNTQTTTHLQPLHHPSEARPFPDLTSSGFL
How it was run: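 Compounds were tested in HepG2 hepatocellular carcinoma cells harbouring a stably integrated luciferase gene under control of 20 DREs. Increased reporter signal after 24 h treatment at 37C was taken as AhR activation.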

[2] = qHTS assay to identify small molecule that activate the aryl hydrocarbon receptor (AhR) signaling pathway - cell viability counter screen (AID 743086);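 further: HepG2 liver cells carrying the AhR DRE luciferase reporter; series mostly up to about 70 µM; nearly all actives have a fitted effect of over 45% in size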
How it was run: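 HepG2-AhR-luc (HG2L7.5c1) cells, 4000/well, treated 24 h at 37 C with compound; viability measured as CellTiter-Fluor fluorescence after 30 min in the same wells as the luciferase read.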

[3] = biological target: Peroxisome proliferator-activated receptor gamma (Homo sapiens) (UniProt P37231); assay: qHTS assay to identify small molecule agonists of the peroxisome proliferator-activated receptor gamma (PPARg) signaling pathway (AID 743094; active means well fitted activation curve with a large enough effect in the signal ratio in the repeat runs, not every such curve was filed as active; the % refers to the signal ratio)
Sequence of Peroxisome proliferator-activated receptor gamma (Homo sapiens) (P37231 whole entry, looked up): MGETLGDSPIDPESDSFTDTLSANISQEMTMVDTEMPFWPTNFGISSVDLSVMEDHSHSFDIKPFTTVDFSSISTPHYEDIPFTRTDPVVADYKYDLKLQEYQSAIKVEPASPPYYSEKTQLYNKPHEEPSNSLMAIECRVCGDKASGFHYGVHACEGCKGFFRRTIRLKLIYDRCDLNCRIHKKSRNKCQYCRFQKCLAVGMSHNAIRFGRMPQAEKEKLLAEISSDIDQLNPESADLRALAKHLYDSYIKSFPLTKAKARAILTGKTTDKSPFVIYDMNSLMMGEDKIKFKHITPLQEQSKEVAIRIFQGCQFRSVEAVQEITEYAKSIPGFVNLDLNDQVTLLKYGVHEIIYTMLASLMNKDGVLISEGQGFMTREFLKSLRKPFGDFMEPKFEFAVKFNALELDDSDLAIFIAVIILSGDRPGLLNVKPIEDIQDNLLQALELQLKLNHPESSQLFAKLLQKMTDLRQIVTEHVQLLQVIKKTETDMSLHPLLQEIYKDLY
How it was run: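 Agonist activity was taken from a beta-lactamase reporter (FRET substrate, 1 h at room temperature) in HEK293H cells carrying a PPARg UAS-bla construct. Compounds in DMSO were incubated 17 h at 37C after a 5 h cell pre-incubation.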

[4] = biological target: Peroxisome proliferator-activated receptor gamma (Homo sapiens) (UniProt P37231); assay: qHTS assay to identify small molecule antagonists of the peroxisome proliferator-activated receptor gamma (PPARg) signaling pathway (AID 743191; calls by dose curve; further: series mostly up to about 63 µM; nearly all actives have a fitted effect of over 30% in size)
How it was run: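 GeneBLAzer PPARg UAS-bla HEK293H cells, 5 h post-plating, exposed to compounds 17 h at 37C. LiveBLAzer B/G FRET substrate added for 1 h at room temperature; beta-lactamase reporter read by fluorescence intensity.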

[5] = qHTS assay to identify small molecule antagonists of the peroxisome proliferator-activated receptor gamma (PPARg) signaling pathway - cell viability counter screen (AID 743194); further: nearly all actives have a fitted effect of over 55% in size
How it was run: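 Cytotoxicity counter screen in PPARg-bla HEK293H cells, same wells as reporter assay. Compounds plus 50 nM rosiglitazone (final) for 17 h at 37 C, then viability read by CellTiter-Glo luminescence.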

[6] = qHTS assay for small molecule agonists of the antioxidant response element (ARE) signaling pathway (AID 743202; active means well fitted activation curve with a large enough effect in the signal ratio in the repeat runs, not every such curve was filed as active; the % refers to the signal ratio)
How it was run: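 HepG2 ARE-bla reporter line, 2,000 cells/well; 5 h preincubation 37 C/5% CO2; compound (DMSO) 16 h 37 C; B/G FRET substrate 2 h RT; fluorescence intensity.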

[7] = qHTS assay for small molecule agonists of the antioxidant response element (ARE) signaling pathway - cell viability counter screen (AID 743203; calls by dose curve; further: nearly all actives have a fitted effect of over 55% in size)
How it was run: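 Viability counter screen: CellTiter-Glo luminescence, read after 30 min at room temperature, in ARE-bla HepG2 wells. Compound exposure lasted 16 h at 37C/5% CO2, following a 5 h pre-incubation of the cells after plating.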

[8] = qHTS assay for small molecule activators of the heat shock response signaling pathway - cell viability counter screen (AID 743209); further: nearly all actives have a fitted effect of over 50% in size
How it was run: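 Cytotoxicity counter screen run in the same wells as the heat-shock bla reporter assay: HeLa HSE-bla cells, 5 h compound exposure at 37 C, viability read by CellTiter-Glo luminescence.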

[9] = qHTS assay for small molecule activators of the heat shock response signaling pathway (AID 743210; active means well fitted activation curve with a large enough effect in the signal ratio in the repeat runs, with a control signal flat, not every such curve was filed as active; the % refers to the signal ratio;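 further: HeLa cells with beta-lactamase reporter driven by heat shock elements; series mostly up to about 63 µM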)
How it was run: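 Beta-lactamase reporter read-out: FRET substrate fluorescence after 2.5 h at RT, following 5 h compound treatment at 37 C of HeLa cells carrying HSE-driven bla reporter; quantitative HTS format.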

[10] = qHTS assay to identify small molecule agonists of the peroxisome proliferator-activated receptor delta (PPARd) signaling pathway - cell viability counter screen (AID 743211); further: nearly all actives have a fitted effect of over 55% in size
How it was run: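 Counter screen for cytotoxicity run in parallel with the PPARd reporter screen. Beta-lactamase reporter HEK293H cells exposed to compounds 17 h; ATP-based CellTiter-Glo luminescence quantified viability.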

[11] = qHTS assay to identify small molecule antagonists of the peroxisome proliferator-activated receptor delta (PPARd) signaling pathway - cell viability counter screen (AID 743213); further: nearly all actives have a fitted effect of over 50% in size
How it was run: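 HEK293H cells with the PPARd UAS-bla reporter, co-treated 17 h at 37 C with compounds and L165041 (300 nM final), were lysed with CellTiter-Glo. Luminescence indicated viable cell content.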

[12] = qHTS assay to identify small molecule agonists of the farnesoid-X-receptor (FXR) signaling pathway - cell viability counter screen (AID 743218); further: nearly all actives have a fitted effect of over 45% in size
How it was run: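 Viability counter screen in the same wells: CellTiter-Glo luminescence, 30 min room-temperature incubation, measured after the beta-lactamase read. Cells were GeneBLAzer FXR-UAS-bla HEK 293T, compound-treated 16 h at 37C.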

[13] = qHTS assay to identify small molecule antagonists of the farnesoid-X-receptor (FXR) signaling pathway - cell viability counter screen (AID 743221; active means well fitted cell-killing curve with a large enough effect in the repeat runs, not every such curve was filed as active; further: nearly all actives have a fitted effect of over 50% in size)
How it was run: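 Multiplexed counter screen: viability of FXR-bla HEK 293T cells under agonist stimulation by chenodeoxycholic acid (50 uM, final) and test compound for 16 h at 37 C, measured by CellTiter-Glo luminescence in the reporter wells.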

[14] = biological target: Vitamin D3 receptor (Homo sapiens) (UniProt P11473); assay: qHTS assay to identify small molecule agonists of the vitamin D receptor (VDR) signaling pathway (AID 743222; calls by dose curve)
Sequence of Vitamin D3 receptor (Homo sapiens) (P11473 whole entry, looked up): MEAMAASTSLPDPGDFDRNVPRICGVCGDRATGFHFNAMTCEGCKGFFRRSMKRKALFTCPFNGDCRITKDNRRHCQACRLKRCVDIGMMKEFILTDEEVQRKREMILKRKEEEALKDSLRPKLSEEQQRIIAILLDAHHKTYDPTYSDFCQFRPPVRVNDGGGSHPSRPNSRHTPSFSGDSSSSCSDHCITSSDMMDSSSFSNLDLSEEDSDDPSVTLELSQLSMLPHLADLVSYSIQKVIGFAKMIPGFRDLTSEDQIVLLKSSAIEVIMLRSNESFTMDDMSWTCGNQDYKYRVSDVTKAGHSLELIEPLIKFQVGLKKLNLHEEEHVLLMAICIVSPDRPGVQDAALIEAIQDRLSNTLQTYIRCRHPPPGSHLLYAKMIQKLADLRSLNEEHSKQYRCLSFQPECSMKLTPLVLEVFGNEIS
How it was run: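 Agonist mode, beta-lactamase reporter: fluorescence from LiveBLAzer B/G FRET substrate (2 h, room temperature) read after 16 h compound treatment at 37 C of VDR-bla cells, which were pre-incubated 4 h after seeding.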

[15] = biological target: Vitamin D3 receptor (Homo sapiens) (UniProt P11473); assay: qHTS assay to identify small molecule antagonists of the vitamin D receptor (VDR) signaling pathway (AID 743223; active means well fitted inhibition curve with a large enough effect in the signal ratio in the repeat runs, not every such curve was filed as active; the % refers to the signal ratio)
How it was run: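 Cells carrying a VDR-driven beta-lactamase reporter (VDR-bla) were co-treated with compound and 3 nM final 1alpha,25-dihydroxyvitamin D3 for 16 h at 37C; reporter activity was measured as FRET substrate fluorescence after 2 h at room temperature.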

[16] = qHTS assay to identify small molecule agonists of the vitamin D receptor (VDR) signaling pathway - cell viability counter screen (AID 743224); further: series mostly up to about 63 µM; nearly all actives have a fitted effect of over 50% in size
How it was run: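 Counter screen run in the same wells as the VDR-bla reporter assay: CellTiter-Glo luminescence, 30 min at room temperature, after 16 h compound treatment at 37C of cells pre-plated for 4 h.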

[17] = biological target: Peroxisome proliferator-activated receptor delta (Homo sapiens) (UniProt Q03181); assay: qHTS assay to identify small molecule agonists of the peroxisome proliferator-activated receptor delta (PPARd) signaling pathway (AID 743212; calls by dose curve)
Sequence of Peroxisome proliferator-activated receptor delta (Homo sapiens) (Q03181 whole entry, looked up): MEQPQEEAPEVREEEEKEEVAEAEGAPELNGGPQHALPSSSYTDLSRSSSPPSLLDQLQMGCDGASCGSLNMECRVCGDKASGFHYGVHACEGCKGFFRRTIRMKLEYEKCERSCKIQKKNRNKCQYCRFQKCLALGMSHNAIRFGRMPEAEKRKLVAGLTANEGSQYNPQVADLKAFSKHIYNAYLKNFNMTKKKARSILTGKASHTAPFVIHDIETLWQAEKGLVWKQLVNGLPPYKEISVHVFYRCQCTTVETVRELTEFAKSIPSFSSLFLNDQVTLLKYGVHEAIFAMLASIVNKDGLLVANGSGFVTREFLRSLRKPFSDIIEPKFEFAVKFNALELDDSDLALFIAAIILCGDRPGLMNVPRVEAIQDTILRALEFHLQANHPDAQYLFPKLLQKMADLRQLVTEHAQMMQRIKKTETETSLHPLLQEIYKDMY
How it was run: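 Read-out: beta-lactamase FRET fluorescence after 2 h room-temperature incubation with LiveBLAzer B/G substrate. Cells were HEK293H carrying a UAS-bla reporter for PPARd, treated at 37 C with DMSO-dissolved compounds.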

[18] = biological target: Peroxisome proliferator-activated receptor delta (Homo sapiens) (UniProt Q03181); assay: qHTS assay to identify small molecule antagonists of the peroxisome proliferator-activated receptor delta (PPARd) signaling pathway (AID 743215; active means well fitted inhibition curve with a large enough effect in the signal ratio in the repeat runs, not every such curve was filed as active; the % refers to the signal ratio;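 further: cells stimulated with agonist L165041 at 300 nM final during compound exposure; series mostly up to about 62 µM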)
How it was run: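 Agonist L165041 (300 nM final) added with compound to PPARd-bla HEK293H UAS-bla reporter cells; 17 h incubation at 37 C. Read-out: LiveBLAzer FRET substrate, 2 h at room temperature, fluorescence intensity.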

[19] = biological target: Bile acid receptor (Homo sapiens) (UniProt Q96RI1); assay: qHTS assay to identify small molecule antagonists of the farnesoid-X-receptor (FXR) signaling pathway (AID 743217; active means well fitted inhibition curve with a large enough effect in the signal ratio in the repeat runs, not every such curve was filed as active; the % refers to the signal ratio)
Sequence of Bile acid receptor (Homo sapiens) (Q96RI1 whole entry, looked up): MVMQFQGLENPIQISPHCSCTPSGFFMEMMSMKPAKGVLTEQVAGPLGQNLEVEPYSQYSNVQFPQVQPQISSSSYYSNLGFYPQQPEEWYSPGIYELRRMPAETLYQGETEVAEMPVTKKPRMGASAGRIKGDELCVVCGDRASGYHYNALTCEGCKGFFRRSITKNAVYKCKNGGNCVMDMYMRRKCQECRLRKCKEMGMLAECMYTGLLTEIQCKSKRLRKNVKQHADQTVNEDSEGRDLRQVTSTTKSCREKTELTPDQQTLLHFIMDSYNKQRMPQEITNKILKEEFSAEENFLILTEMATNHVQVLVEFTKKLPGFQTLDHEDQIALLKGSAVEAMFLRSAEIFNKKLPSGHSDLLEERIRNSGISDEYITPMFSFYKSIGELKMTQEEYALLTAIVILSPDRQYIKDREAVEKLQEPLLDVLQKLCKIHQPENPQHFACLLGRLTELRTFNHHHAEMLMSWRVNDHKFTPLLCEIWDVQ
How it was run: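 Antagonist mode: chenodeoxycholic acid at 50 uM final stimulates a UAS-driven beta-lactamase reporter in HEK 293T FXR-bla cells during 16 h, 37C compound exposure. Read-out is FRET substrate fluorescence after 2 h at room temperature.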

[20] = biological target: Bile acid receptor (Homo sapiens) (UniProt Q96RI1); assay: qHTS assay to identify small molecule agonists of the farnesoid-X-receptor (FXR) signaling pathway (AID 743220; active means well fitted activation curve with a large enough effect in the signal ratio in the repeat runs, not every such curve was filed as active; the % refers to the signal ratio)
How it was run: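 FXR-UAS-bla HEK 293T cells carrying a UAS-driven beta-lactamase reporter were plated for 5 h at 37C/5% CO2, then exposed to DMSO-dissolved Tox21 10K compounds for 16 h at 37C. A LiveBLAzer B/G FRET substrate was loaded for 2 h at room temperature before fluorescence reading.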

Measured: Potency

N=C(N)S(=O)O
not listed: [17] | [18] | [19] | [20]
inactive: all other assays above

CN1CCN(C(=O)C2CCCCC2)CC1
not listed: [10] | [13]
inactive: all other assays above

CNC(C)=O
not listed: [18] | [19] | [20]
inactive: all other assays above

Cc1ccc(NC(N)=O)cc1
not listed: [11] | [19] | [20]
inactive: all other assays above

Cc1cccc(N)n1
not listed: [11] | [15] | [18] | [20]
inactive: all other assays above

C=CC(=O)CC
not listed: [12] | [19]
inactive: all other assays above

CCOC(=O)[C@H](CCc1ccccc1)N[C@H]1CS[C@H](c2cccs2)CN(CC(=O)O)C1=O
not listed: [11] | [12] | [14] | [15] | [18] | [19] | [20]
inactive: all other assays above

CCCCC(CC)COC(=O)CC#N (stereo not drawn)
not listed: [17] | [18]
inactive: all other assays above

Cc1cc(C)c(N)c(Cl)c1
not listed: [13] | [19] | [20]
inactive: all other assays above

Nc1ccc(C(=O)NCC(=O)O)cc1
not listed: [13] | [19] | [20]
inactive: all other assays above

CCCCCCCCCCCC(C)=O
not listed: [10] | [15] | [18]
inactive: all other assays above

CCc1ncc(C)[nH]1
not listed: [13] | [19]
inactive: all other assays above

N#CC1(N)CCCCC1
not listed: [13] | [17] | [18] | [19] | [20]
inactive: all other assays above

C=CC(C)(CCC=C(C)C)OC(=O)C(C)C (stereo not drawn)
not listed: [12] | [18] | [19] | [20]
inactive: all other assays above

C=C(C)C(=O)OCCCC
not listed: [10] | [13] | [14] | [15] | [19] | [20]
inactive: all other assays above

O=Cc1ccccc1S(=O)(=O)O
not listed: [11] | [12] | [13] | [19] | [20]
inactive: all other assays above

CC(=O)Oc1ccc(C(C)=O)cc1
not listed: [11] | [12] | [15] | [18]
inactive: all other assays above

From PubChem BioAssay (Tox21)
